Data on 13 molecules can be found in PubChem BioAssay (NCI).

The panel holds about 83,000 compounds, 20% with a hit somewhere; the sample as a whole holds those more often.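 The test compound was applied at a single concentration to cells in 96-well plates for 48 hours, and percent growth was recorded.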 Active and inactive are the calls of the source. How the source made its calls: active means growth percent below 10; inactive means the rest.

For this test, the system named is PC-3 prostate. The test is described as follows: NCI-60 one-dose screen, 48 h (100 = growth as untreated, 0 = no growth, -100 = all killed). The following applies: 10 µM unless noted.
`COC1=CC(c2ccc[nH]2)=N/C1=C\c1[nH]c(C)c(C(=O)CCCCC(=O)NC(C)(C)C)c1C`: the growth is -31.3% (active).
As to `COc1ccc(NC(=O)/C=C(C)/C=C/C=C(C)/C=C/C2=C(C)CCCC2(C)C)cc1`, the growth is 63.1% (inactive).
The figure for `CCCCCCCCc1ccc(OCCOCC[N+](C)(C)CC)cc1` (tested in a mixture with another compound) is 42.6% (inactive); for `COc1cc2c(cc1OC)C(Cc1cc(OC)c(OC)cc1[N+](=O)[O-])=NCC2` it is 69.2% (inactive).
The figure for `O=C1CCNC1` is 95.7% (inactive).
For the molecule `COc1ccc(-c2nnc(SCC(=O)Nc3ccc(C(=O)/C=C/c4cc(OC)c(OC)c(OC)c4)cc3)n2-c2ccccc2)cc1OC`, the growth is 10.9% [100 µM] (inactive).
To `O=S(=O)(O)c1ccc2c(c1)Sc1cc(S(=O)(=O)O)ccc1O2` belongs 99.2% (inactive); to `Cc1ccc(S(=O)(=O)Nc2cccc(Cn3c(=O)[nH]c4ccc(Oc5ncccn5)cc4c3=O)c2)cc1`, 52% (inactive).
On to `CCCCCCCCCCC(C[N+](C)(C)C/C=C/c1ccccc1)C(O)c1ccccc1` (stereo not drawn), for which the growth was -29.9% (active).
For the molecule `COc1ccc(/C=C2\CCCC3=C2N=C2SC=NN2C3c2ccc(OC)c(OC)c2)cc1OC` (stereo not drawn), the growth was 67.9% (inactive).
The figure for `COc1cc(CCNc2cnc3cc(N)cc(N)c3n2)cc(OC)c1` is 118% (inactive).
`O=C(CCl)c1ccc2c(c1)CCCC2`: the growth was 95.7% (inactive).
The figure for `Cc1ccc(C(=O)Nc2ccc(CN3CCN(C)CC3)c(C(F)(F)F)c2)cc1C#Cc1cnc(N)c2ccc(F)cc12` is -82.7% (active).
